In PubChem BioAssay (EPA / NIEHS):
Active and inactive are the calls of the source. How the source made its calls: active means hit-call score of the fitted dose curve at least 0.9, where 1 is the maximum; inactive means score below 0.9.

How the values were obtained:
Conditions in all cases: mRNA level, 48 h; actives raise or lower the signal
[1] = read-out: Hypoxia-inducible factor 1-alpha (Homo sapiens) (UniProt Q16665); experiment: LTEA_HepaRG_HIF1A: Life Technologies and Expression Analysis (LTEA) Assay for Hypoxia-inducible factor 1 (HIF1A) Trancription factor using HepaRG (AID 2283503);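 further: HIF1A transcript by TaqMan qRT-PCR normalized to ACTB GAPDH and POLR2A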
Method in brief: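 Gain- or loss-of-signal HIF1A mRNA changes are fitted against a DMSO baseline. HepaRG cultures receive eight concentrations, highest 100 uM, for 48 h in serum-free induction medium with 0.5% DMSO.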

[2] = read-out: 3-Hydroxy-3-Methylglutaryl-CoA Synthase 2 (HMGCS2), HMGCS2 (gene 3158); experiment: LTEA_HepaRG_HMGCS2: Life Technologies and Expression Analysis (LTEA) Assay for 3-Hydroxy-3-Methylglutaryl-CoA Synthase 2 (HMGCS2) using HepaRG (AID 2283504)
Method in brief: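 Expression of HMGCS2 in human HepaRG liver cells is measured by qRT-PCR 48 h after dosing (highest 100 uM, half-log series, 0.5% DMSO). Values come from bidirectional concentration-response fitting with DMSO as baseline.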

[3] = read-out: HGF (gene 3082); experiment: LTEA_HepaRG_HGF: Life Technologies and Expression Analysis (LTEA) Assay for Hepatocyte Growth Facto (HGF) using HepaRG (AID 2283505)
Method in brief: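 Gain or loss of HGF mRNA in human HepaRG liver cells after 48 h chemical exposure; eight concentrations up to 100 uM with 0.5% DMSO vehicle, quantified by TaqMan qRT-PCR.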

[4] = read-out: Insulin Like Growth Factor 1 (IGF1), IGF1 (gene 3479); experiment: LTEA_HepaRG_IGF1: Life Technologies and Expression Analysis (LTEA) Assay for Insulin Like Growth Factor 1 (IGF1) using HepaRG (AID 2283506)
Method in brief: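 qRT-PCR readout of IGF1 mRNA, normalized to three housekeeping genes, after 48 h chemical exposure of HepaRG cells. Concentrations: 8-point half-log series, top 100 uM, 0.5% DMSO vehicle. Gain or loss fitted against DMSO baseline.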

[5] = read-out: Intercellular Adhesion Molecule 1 (ICAM1), ICAM1 (gene 3383); experiment: LTEA_HepaRG_ICAM1: Life Technologies and Expression Analysis (LTEA) Assay for Intercellular Adhesion Molecule 1 (ICAM1) using HepaRG (AID 2283507)
Method in brief: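 Gain or loss of transcript in HepaRG hepatic cells is quantified by qRT-PCR after 48 h chemical exposure (up to 100 uM, half-log steps), with DMSO as baseline.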

[6] = read-out: Interleukin 6 (IL6), IL6 (gene 3569); experiment: LTEA_HepaRG_IL6: Life Technologies and Expression Analysis (LTEA) Assay for Interleukin 6 (IL6) using HepaRG (AID 2283509)
Method in brief: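 Transcript levels, normalized to three housekeeping genes, were quantified by qRT-PCR after 48 h chemical treatment of HepaRG cells. Eight-point half-log series from 100 uM in 0.5% DMSO, duplicates. Fitted both directions against DMSO baseline.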

[7] = read-out: Interleukin 6 Receptor (IL6R), IL6R (gene 3570); experiment: LTEA_HepaRG_IL6R: Life Technologies and Expression Analysis (LTEA) Assay for Interleukin 6 Receptor (IL6R) using HepaRG (AID 2283510);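 on AC50: differentiated human HepaRG liver cells in serum-free induction medium; TaqMan qRT-PCR signal normalized to ACTB GAPDH and POLR2A housekeeping genes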
Method in brief: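 HepaRG, 48 h exposure, 8-pt half-log series, top 100 uM, 0.5% DMSO vehicle, duplicates. Read-out: TaqMan qRT-PCR of IL6R transcript, housekeeping-gene normalized. Gain or loss fitted relative to DMSO baseline.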

[8] = read-out: Potassium channel subfamily K member 1 (KCNK1), KCNK1 (gene 3775); experiment: LTEA_HepaRG_KCNK1: Life Technologies and Expression Analysis (LTEA) Assay for Potassium channel subfamily K member 1 (KCNK1) using HepaRG (AID 2283511)
Method in brief: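 KCNK1 transcript measured by TaqMan qRT-PCR against three housekeeping genes, after HepaRG cells were treated 48 h with eight half-log concentrations (top 100 uM, 0.5% DMSO). Curves fitted bidirectionally relative to vehicle.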

[9] = read-out: Keratin 19 (KRT19), KRT19 (gene 3880); experiment: LTEA_HepaRG_KRT19: Life Technologies and Expression Analysis (LTEA) Assay for Keratin 19 (KRT19) using HepaRG (AID 2283512)
Method in brief: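 Gene-expression endpoint in the human liver line HepaRG after 48 h exposure to up to 100 uM test chemical with 0.5% DMSO vehicle; KRT19 mRNA by qRT-PCR, analyzed bidirectionally versus DMSO.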

[10] = read-out: JUN Transcription Factor, JUN (gene 3725); experiment: LTEA_HepaRG_JUN: Life Technologies and Expression Analysis (LTEA) Assay for JUN Transcription Factor using HepaRG (AID 2283513)
Method in brief: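 HepaRG, 48 h exposure, 8-pt half-log series top 100 uM, 0.5% DMSO, duplicate. JUN mRNA by qRT-PCR (Fluidigm), housekeeping-normalized (ACTB/GAPDH/POLR2A); bidirectional curve fit vs DMSO baseline.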

[11] = read-out: Lipase C (LIPC), LIPC (gene 3990); experiment: LTEA_HepaRG_LIPC: Life Technologies and Expression Analysis (LTEA) Assay for Lipase C (LIPC) using HepaRG (AID 2283514)
Method in brief: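 LIPC expression was quantified by qRT-PCR against three housekeeping genes (ACTB, GAPDH, POLR2A). Differentiated human HepaRG cells received eight half-log doses (top 100 uM, 0.5% DMSO) in duplicate for 48 h; fitting bidirectional relative to DMSO.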

[12] = read-out: Lipoprotein lipase (LPL), LPL (gene 4023); experiment: LTEA_HepaRG_LPL: Life Technologies and Expression Analysis (LTEA) Assay for Lipoprotein lipase (LPL) using HepaRG (AID 2283515)
Method in brief: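 LPL transcript levels quantified by TaqMan qRT-PCR against three housekeeping genes after 48 h chemical treatment of HepaRG cells. Eight-point half-log series from 100 uM in 0.5% DMSO, tested in duplicate; bidirectional fitting versus vehicle.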

[13] = read-out: MicroRNA 122 (MIR122), gene 406906; experiment: LTEA_HepaRG_MIR122: Life Technologies and Expression Analysis (LTEA) Assay for MicroRNA 122 (MIR122) using HepaRG (AID 2283516); further: the transcript read is the microRNA miR-122
Method in brief: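 qRT-PCR read-out (TaqMan, Fluidigm array), normalized to three housekeeping genes; HepaRG cells dosed 48 h at 8 concentrations up to 100 uM in 0.5% DMSO, duplicate; gain or loss fitted against DMSO baseline.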

[14] = read-out: matrix metalloproteinase-3 (MMP3), MMP3 (gene 4314); experiment: LTEA_HepaRG_MMP3: Life Technologies and Expression Analysis (LTEA) Assay for matrix metalloproteinase-3 (MMP3) using HepaRG (AID 2283519)
Method in brief: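 Fluidigm-based TaqMan qRT-PCR, normalized to ACTB, GAPDH and POLR2A and fitted bidirectionally versus 0.5% DMSO, measured transcript levels. Treatment: duplicate 48 h exposures of HepaRG cells, ~100,000/well, to eight half-log concentrations topping at 100 uM.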

[15] = read-out: Protein phosphatase 2A (PPP2R4), PTPA (gene 5524); experiment: LTEA_HepaRG_PPP2R4: Life Technologies and Expression Analysis (LTEA) Assay for Protein phosphatase 2A (PPP2R4) using HepaRG (AID 2283522)
Method in brief: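 HepaRG, 48 h exposure, 8-pt half-log series from 100 uM, 0.5% DMSO vehicle, duplicates. Readout: PPP2R4 mRNA, Fluidigm qRT-PCR, housekeeping-normalized. Bidirectional curve fit vs DMSO baseline.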

[16] = read-out: MYC, MYC (gene 4609); experiment: LTEA_HepaRG_MYC: Life Technologies and Expression Analysis (LTEA) Assay for MYC using HepaRG (AID 2283518)
Method in brief: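 Cells are thawed, plated and cultured 48 h, then treated for 48 h with test chemicals (eight half-log concentrations from 100 uM, 0.5% DMSO vehicle). RNA is isolated and MYC expression quantified by qRT-PCR against three housekeeping genes.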

[17] = read-out: Paternally Expressed 10 (PEG10), PEG10 (gene 23089); experiment: LTEA_HepaRG_PEG10: Life Technologies and Expression Analysis (LTEA) Assay for Paternally Expressed 10 (PEG10) using HepaRG (AID 2283520);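 on AC50: differentiated HepaRG human liver cells in serum-free induction medium with 0.5% DMSO; PEG10 transcript by qRT-PCR normalised to ACTB GAPDH and POLR2A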
Method in brief: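 qRT-PCR read-out: PEG10 mRNA normalised to three housekeeping genes, fitted bidirectionally against 0.5% DMSO vehicle. HepaRG cells received test chemicals for 48 h in serum-free induction medium, 8 points, top 100 uM, half-log steps.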

[18] = read-out: Nuclear factor NF-kappa-B p105 subunit (Homo sapiens) (UniProt P19838); experiment: LTEA_HepaRG_NFKB1: Life Technologies and Expression Analysis (LTEA) Assay for Nuclear Factor Kappa B Subunit 1 (NFKB1) using HepaRG (AID 2283521)
Method in brief: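 Human HepaRG cells receive eight half-log concentrations, highest 100 uM, for 48 h. NFKB1 expression is then quantified by qRT-PCR and analysed for up- or down-regulation relative to 0.5% DMSO vehicle.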

[19] = read-out: matrix metalloproteinase-10 (MMP10), MMP10 (gene 4319); experiment: LTEA_HepaRG_MMP10: Life Technologies and Expression Analysis (LTEA) Assay for matrix metalloproteinase-10 (MMP10) using HepaRG (AID 2283517)
Method in brief: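 Expression measured by TaqMan qRT-PCR with ACTB/GAPDH/POLR2A normalisation after 48 h chemical exposure of HepaRG cells. Eight half-log concentrations, top 100 uM, 0.5% DMSO vehicle, duplicates; gain or loss fitted against vehicle.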

Measured: AC50

Nuclear factor NF-kappa-B p105 subunit (Homo sapiens), sequence (P19838 whole entry, looked up): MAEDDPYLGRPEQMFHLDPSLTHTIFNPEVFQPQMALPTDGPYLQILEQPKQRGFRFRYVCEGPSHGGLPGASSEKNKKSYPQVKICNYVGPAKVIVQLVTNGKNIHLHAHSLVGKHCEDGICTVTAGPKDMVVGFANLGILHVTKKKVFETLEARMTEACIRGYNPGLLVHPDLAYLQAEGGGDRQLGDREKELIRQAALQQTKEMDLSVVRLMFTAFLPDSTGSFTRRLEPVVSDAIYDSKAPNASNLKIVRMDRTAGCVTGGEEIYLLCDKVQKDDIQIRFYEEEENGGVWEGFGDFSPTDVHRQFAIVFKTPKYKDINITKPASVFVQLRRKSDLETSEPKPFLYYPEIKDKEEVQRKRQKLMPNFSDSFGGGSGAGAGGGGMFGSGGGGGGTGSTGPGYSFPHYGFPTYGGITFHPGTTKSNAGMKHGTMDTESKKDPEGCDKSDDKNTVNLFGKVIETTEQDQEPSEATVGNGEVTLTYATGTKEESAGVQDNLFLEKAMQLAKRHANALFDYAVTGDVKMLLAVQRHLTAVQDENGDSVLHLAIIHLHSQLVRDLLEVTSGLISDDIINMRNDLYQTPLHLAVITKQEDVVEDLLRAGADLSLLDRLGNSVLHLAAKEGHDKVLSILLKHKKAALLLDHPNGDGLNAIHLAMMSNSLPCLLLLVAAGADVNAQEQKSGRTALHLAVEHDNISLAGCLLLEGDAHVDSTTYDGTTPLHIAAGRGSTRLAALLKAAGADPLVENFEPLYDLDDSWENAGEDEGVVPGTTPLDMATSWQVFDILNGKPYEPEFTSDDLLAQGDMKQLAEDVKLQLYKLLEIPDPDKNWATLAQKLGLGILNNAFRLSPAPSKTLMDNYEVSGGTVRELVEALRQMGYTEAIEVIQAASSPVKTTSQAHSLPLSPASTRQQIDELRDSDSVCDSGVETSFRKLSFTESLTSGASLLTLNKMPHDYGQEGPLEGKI
Hypoxia-inducible factor 1-alpha (Homo sapiens), sequence (Q16665 whole entry, looked up): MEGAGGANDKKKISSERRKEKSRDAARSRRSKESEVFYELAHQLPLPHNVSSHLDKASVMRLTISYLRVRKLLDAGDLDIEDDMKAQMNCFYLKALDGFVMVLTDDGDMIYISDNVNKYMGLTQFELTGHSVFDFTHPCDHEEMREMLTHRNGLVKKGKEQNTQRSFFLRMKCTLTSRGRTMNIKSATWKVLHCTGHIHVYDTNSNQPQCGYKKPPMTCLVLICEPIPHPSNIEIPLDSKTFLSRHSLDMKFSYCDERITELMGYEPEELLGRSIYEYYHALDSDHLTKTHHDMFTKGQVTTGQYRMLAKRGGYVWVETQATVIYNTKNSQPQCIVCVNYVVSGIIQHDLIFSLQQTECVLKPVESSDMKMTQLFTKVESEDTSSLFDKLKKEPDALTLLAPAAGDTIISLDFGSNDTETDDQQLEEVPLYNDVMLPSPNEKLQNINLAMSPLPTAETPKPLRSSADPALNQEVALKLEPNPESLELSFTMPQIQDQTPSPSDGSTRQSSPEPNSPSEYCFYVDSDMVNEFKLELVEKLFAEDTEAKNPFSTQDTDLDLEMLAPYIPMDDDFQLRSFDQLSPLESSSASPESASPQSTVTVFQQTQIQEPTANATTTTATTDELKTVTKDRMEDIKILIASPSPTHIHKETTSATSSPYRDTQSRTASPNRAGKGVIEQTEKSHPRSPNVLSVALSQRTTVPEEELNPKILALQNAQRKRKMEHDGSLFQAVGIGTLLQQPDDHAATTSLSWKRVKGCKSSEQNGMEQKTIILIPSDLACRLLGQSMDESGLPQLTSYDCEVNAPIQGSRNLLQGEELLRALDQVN

CC(C)=CC1C(C(=O)OCN2C(=O)C3=C(CCCC3)C2=O)C1(C)C (configuration not stated)
not listed: [16] | [17] | [18] | [19]
inactive: all other assays above

CCOP(=S)(OCC)Oc1ccc2c(C)c(Cl)c(=O)oc2c1
active: [2] 51.8 µM | [4] 33.8 µM | [9] 29.4 µM | [11] 74.7 µM | [13] 50 µM | [16] 50 µM | [17] 13.2 µM
not listed: [18] | [19]
inactive: all other assays above

COP(=O)(NC(C)=O)SC (configuration not stated)
not listed: [18] | [19]
inactive: all other assays above

Nc1nc(N)nc(NC2CC2)n1
not listed: [19]
inactive: all other assays above

CCOC(=O)CC(SP(=O)(OC)OC)C(=O)OCC (configuration not stated)
not listed: [19]
inactive: all other assays above

CSc1nnc(C(C)(C)C)c(=O)n1N
not listed: [17]
inactive: all other assays above

CCCOc1nn(C(=O)NS(=O)(=O)c2ccccc2C(=O)OC)c(=O)n1C
not listed: [17] | [19]
inactive: all other assays above

CCC(=O)Nc1ccc(Cl)c(Cl)c1
active: [9] 41.4 µM | [16] 50 µM
not listed: [17] | [18]
inactive: all other assays above

CCOP(=S)(OCC)SCCSCC
not listed: [4] | [19]
inactive: all other assays above

CNC(=O)Oc1cccc2c1OC(C)(C)O2
not listed: [18] | [19]
inactive: all other assays above

CC(C1CC1)C(O)(Cn1cncn1)c1ccc(Cl)cc1 (configuration not stated)
active: [2] 83.6 µM | [4] 37 µM
not listed: [14] | [17] | [19]
inactive: all other assays above

Nc1c(Cl)cc([N+](=O)[O-])cc1Cl
active: [1] 86.6 µM | [2] 50 µM | [7] 28.2 µM | [9] 6.97 µM | [11] 75.3 µM | [12] 15.5 µM | [13] 50 µM | [16] 12.3 µM | [17] 36.7 µM | [18] 12.2 µM | [15] 50 µM
inactive: [3] | [4] | [5] | [6] | [8] | [10] | [14]

CCOP(=O)(OCC)Oc1cc(C)nc(C(C)C)n1
not listed: [17] | [18] | [19]
inactive: all other assays above

CC(C)N(C(=O)SCC(Cl)=C(Cl)Cl)C(C)C
not listed: [17] | [18]
inactive: all other assays above

CCNc1nc(Cl)nc(NC(C)(C)C#N)n1
not listed: [9] | [17] | [18] | [19]
inactive: all other assays above

COc1cccc(C(=O)NN(C(=O)c2cc(C)cc(C)c2)C(C)(C)C)c1C
active: [4] 74.6 µM
not listed: [17] | [19]
inactive: all other assays above

CN(C)C(=O)Nc1cccc(C(F)(F)F)c1
active: [11] 50 µM | [14] 82.7 µM
not listed: [17] | [19]
inactive: all other assays above
